From PubChem BioAssay
ALOX12 inh: blocks human arachidonate 12S-lipoxygenase; P18054; purified 12hLO, xylenol orange hydroperoxide absorbance; Potency, µM (titrated, usually from 108 µM), for inactives: at the highest dose activity change, negative = inhibition, usual class: inhibitors; hit rate 1.1% among 580,000; AID 1671190; note: potency is the fitted concentration of half-maximal effect; % is set by controls: 0 for no effect and ±100 for the full control effect
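Hydroperoxide product was detected by ferrous iron/xylenol orange as the 573 to 405 nm absorbance ratio. Arachidonic acid at 40 uM (final) was turned over for 30 min at room temperature by 150 nM human 12hLO, pH 7.0 Hepes buffer, after 15 min compound preincubation.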
ASM inhibitor: inhibitors of human secretory acid sphingomyelinase | hit rate 0.006% among 340,000 | P17405 | placental ASM, HMU-PC fluorogenic substrate, 60 min | AID 504937 | Potency, µM (highest dose often 57.5 µM), for the others: at the highest dose activity change, negative = inhibition, actives largely listed as inhibitors; note: potency is the fitted concentration of half-maximal effect
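Human placenta-derived ASM preincubated with compound 10 min at room temperature, then reacted with 9 uM (final) fluorogenic HMU-PC substrate for 60 min at 37 C. Stop solution raises pH to 10; fluorescence read at Ex 386/Em 447 nm.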
TSG101-PTAP inh: blocks PTAP/TSG101 interaction to inhibit HIV-1 budding. 340,000 tested, under 10 active. Potency, µM (series often up to 115 µM), for the others: at the highest dose activity change, negative = inhibition, usual class: inhibitors. AID 493005. Fluorescence polarization, FITC-PTAP peptide / Tsg101 binding; active = well fitted inhibition curve with a large enough effect in the main read-out, with a control signal flat, not every such curve was filed as active; inconclusive = small, poorly fitted or top-dose-only effect, or effect the other way, or a change in a side signal; inactive = no such curve, though single readings can be large or run the other way; note: potency is the fitted concentration of half-maximal effect; % of control where 0% means no effect
Target sequence (Q99816 whole entry, looked up): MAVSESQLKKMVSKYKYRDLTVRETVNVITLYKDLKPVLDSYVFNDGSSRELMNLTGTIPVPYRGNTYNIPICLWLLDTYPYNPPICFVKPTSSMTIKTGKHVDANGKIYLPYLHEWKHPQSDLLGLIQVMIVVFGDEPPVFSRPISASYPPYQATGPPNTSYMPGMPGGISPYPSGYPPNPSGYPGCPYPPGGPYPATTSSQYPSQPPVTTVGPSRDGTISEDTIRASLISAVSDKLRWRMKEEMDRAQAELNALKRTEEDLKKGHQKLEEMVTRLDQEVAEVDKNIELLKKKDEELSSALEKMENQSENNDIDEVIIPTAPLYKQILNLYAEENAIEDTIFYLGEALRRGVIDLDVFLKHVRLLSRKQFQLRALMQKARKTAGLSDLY
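Fluorescence anisotropy tracks displacement of a FITC-tagged PTAP peptide (50 nM) from the Tsg101 binding domain (10 uM), following a 20 min room-temperature incubation at pH 7.5.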
Vif-APOBEC3F blk: blocks the Vif interaction with APOBEC3F; HeLa A3F-eYFP + Vif (tagged APOBEC3F with the HIV-1 protein that degrades it), YFP fluorescence increase; Potency, µM (titrated, usually from 46.1 µM), for inactives: at the highest dose activity, negative = active; hit rate 0.2% among 390,000; AID 602313; note: potency is the fitted concentration of half-maximal effect; % of control where 0% means no effect; nearly all actives have a fitted effect of over 65% in size
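Fluorescence increase (Ex 488/Em 500-530) after overnight compound treatment at 37 deg C flags inhibition of Vif-driven A3F-eYFP loss in stable HeLa A3F-eYFP/Vif cells seeded overnight beforehand.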
Vif-A3G inh: inhibitors of Vif-APOBEC3G interaction; Q9HC16; HeLa A3G-eYFP + Vif (tagged APOBEC3G with the HIV-1 protein that degrades it), YFP fluorescence, overnight; Potency, µM (series often up to 46.1 µM), inactives show at the top dose activity, negative = active, actives largely listed as inhibitors; hit rate 0.076% among 410,000; AID 602310; note: potency is the fitted concentration of half-maximal effect; % is set by controls: 0 for no effect and ±100 for the full control effect; nearly all actives have a fitted effect of over 60% in size
Target sequence (Q9HC16 whole entry, looked up): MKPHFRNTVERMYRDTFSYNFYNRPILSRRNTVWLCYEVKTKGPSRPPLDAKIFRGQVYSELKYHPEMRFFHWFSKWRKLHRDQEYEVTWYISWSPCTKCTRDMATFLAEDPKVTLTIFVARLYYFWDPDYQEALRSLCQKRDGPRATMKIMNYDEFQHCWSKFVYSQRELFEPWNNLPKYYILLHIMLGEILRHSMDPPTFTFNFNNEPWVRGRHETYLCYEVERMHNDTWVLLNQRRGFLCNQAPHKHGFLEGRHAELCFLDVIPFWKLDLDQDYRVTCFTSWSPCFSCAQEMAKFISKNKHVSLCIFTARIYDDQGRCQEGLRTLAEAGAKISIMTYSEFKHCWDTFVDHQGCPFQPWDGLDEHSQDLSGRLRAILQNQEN
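Read-out is eYFP fluorescence (Ex 488/Em 500-530) from Vif-expressing HeLa A3G-eYFP cells; more signal means A3G escaped Vif-mediated degradation. Cells plated overnight, compound pinned in, incubated overnight at 37 deg C.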
pAkt inh: blocks phosphorylation of Akt. hit rate 0.32% among 360,000. activity change, % for hits at 50 µM. Neuro2A IGF-stimulated pAkt S473 HTRF, 20 min; active compounds read low; in the data active = activity change below about -80%; inconclusive = mostly about -51% to -80%; note: % is set by controls: 0 for no effect and ±100 for the full control effect
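Neuro2A cells in DMEM with 0.5% FBS, overnight at 37 deg C, given compound at single 50 µM final, then IGF (6 nM final) for 20 min at 37 deg C. Lysed; phospho-Akt Ser473 by HTRF after 24 h, 665/615 ratio.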
Starred values were filed as active, the others as inactive; ! = not confirmed by another sample; [ ] = another dose, or the depositor's remark. Sampled rows, rich in hits. Any-hit rate of the full collection: about 1.4%. Unless noted, calls come from the whole dose curve; as a rule, active = well fitted curve in the direction sought with a large enough effect; inconclusive = small, poorly fitted or top-dose-only effect, or another doubt; inactive = no such curve, though single readings can be large; an effect the other way counts as inactive or inconclusive.

O=C(O)c1cccc(S(=O)(=O)Nc2ccc(-c3ccccc3)cc2)c1 was read as ALOX12 inh inconclusive, ASM inhibitor -28.3%, TSG101-PTAP inh -2.9%, Vif-APOBEC3F blk 3.9%, Vif-A3G inh 1.9% and pAkt inh inactive.
`Cc1cc(-c2ccccc2)nc(SCc2ccc(C#N)cc2)n1` gave ALOX12 inh 14.7%.
Cc1[nH]n(-c2ncc(-c3ccccc3)s2)c(=O)c1C(c1ccc(Br)cc1)C(C#N)C#N (stereo not drawn) was read as ALOX12 inh 25.1µM*, ASM inhibitor -7.4%, TSG101-PTAP inh -4.8%, Vif-APOBEC3F blk -17.7%, Vif-A3G inh inconclusive and pAkt inh inactive.
Screening COC(=O)c1ccccc1NC(=S)NC(=O)c1ccccc1 returned ALOX12 inh inconclusive, ASM inhibitor 5.9%, TSG101-PTAP inh 1.0%, Vif-APOBEC3F blk -7.6%, Vif-A3G inh -7.7% and pAkt inh inactive.
COc1cccc(-c2nn(-c3ccccc3)cc2C(=O)OCC(=O)Nc2ncc(Cl)cc2Cl)c1 was read as ALOX12 inh -14.5%, TSG101-PTAP inh 0.1%, Vif-APOBEC3F blk 8.2%, Vif-A3G inh 0.2% and pAkt inh inactive.
CCC(=O)OC1(C)C(=O)C=C2C=C(CCCC(=O)OC)OC=C2C1=O (stereo not drawn) was read as ALOX12 inh inconclusive, ASM inhibitor 13.4%, TSG101-PTAP inh -1.2%, Vif-APOBEC3F blk 5.6%, Vif-A3G inh 4.2% and pAkt inh inactive.
`Cc1ccccc1C(=O)NC(=S)NCCc1ccccc1` gave ALOX12 inh 28.2µM*, ASM inhibitor -0.9%, TSG101-PTAP inh 1.2%, Vif-APOBEC3F blk -3.2%, Vif-A3G inh -3.3% and pAkt inh inactive.
`CC(C)CCC(CCNC(C)c1cccs1)C1CCOC(C)(C)C1` (stereo not drawn) gave ALOX12 inh 1.78µM*.
`C[N+]1(CC(=O)OCCCC2CCCCC2)CCOCC1` gave ALOX12 inh 11.2µM*.
Screening N#Cc1ccc(OCCOC(=O)c2ccc(COc3ccccc3)o2)cc1 returned ALOX12 inh 7.0%.
FC(F)(F)c1ccccc1-c1cc(NCCN2CCOCC2)ncn1 was read as ALOX12 inh -20.0%.
O=C1NCCOCCCN(S(=O)(=O)c2ccc3c(c2)OCCO3)[C@H]2CCC[C@@H]12 was read as ALOX12 inh 18.3%.
For O=C1CC(=O)CC(c2ccc(F)cc2)C1 the results were ALOX12 inh -23.3%.
COc1ccc(-c2nn(-c3ccccc3)cc2C(=O)NC(=S)NNC(=O)c2ccncc2)cc1 was read as ALOX12 inh 31.6µM*, ASM inhibitor -0.6%, TSG101-PTAP inh -5.5%, Vif-APOBEC3F blk 2.2%, Vif-A3G inh 2.1% and pAkt inh inactive.
Screening Cc1nnc(SCC(=O)Nc2sc3c(c2C#N)CCC(C)C3)n1Cc1ccccc1 (stereo not drawn) returned ALOX12 inh 20µM*.
Cc1[nH]n(C(N)=S)c(=O)c1C(c1ccccc1)C(C#N)C#N (stereo not drawn) was read as ALOX12 inh inconclusive, ASM inhibitor -2.8%, TSG101-PTAP inh -6.5%, Vif-APOBEC3F blk 1.1%, Vif-A3G inh 0.7% and pAkt inh inactive.
`CCOc1cccc(C2C(C(=O)c3ccc(C)o3)=C(O)C(=O)N2c2nccs2)c1` (stereo not drawn) gave ALOX12 inh 0.631µM*, ASM inhibitor 4.9%, TSG101-PTAP inh -25.3%, Vif-APOBEC3F blk 2.6%, Vif-A3G inh 3.4% and pAkt inh inactive.
N#CCCn1c(SCC(=O)Nc2ccc(C(N)=O)cc2)nc2ccccc21 was read as ALOX12 inh 6.3%.
`c1ccn2cc(-c3ccc4c(c3)OCO4)cc2c1` gave ALOX12 inh inconclusive, ASM inhibitor 305.9%, TSG101-PTAP inh -0.3%, Vif-APOBEC3F blk 2.7%, Vif-A3G inh 0.0% and pAkt inh inactive.
For CC1C/C(=N/NC(=S)Nc2ccc(SC(F)F)cc2)CC(C)(C)C1 (stereo not drawn) the results were ALOX12 inh 28.2µM*.
Cc1ccc2c(CN(C)CCOc3ccc(Cl)cc3)cc(=O)oc2c1 was read as ALOX12 inh 35.5µM*.
Screening C/C(=N\NC(=S)NC1CCCCC1)c1ccccc1 returned ALOX12 inh 25.1µM*, ASM inhibitor -1.9%, TSG101-PTAP inh 0.2%, Vif-APOBEC3F blk -11.1%, Vif-A3G inh 1.8% and pAkt inh inactive.
Cc1cccc(NC(=S)N2CCCC2)c1 was read as ALOX12 inh 0.0%, ASM inhibitor 0.9%, TSG101-PTAP inh -1.0%, Vif-APOBEC3F blk -0.5%, Vif-A3G inh 1.5% and pAkt inh inactive.
Screening CCCNC(=O)N1CCN(Cc2c(C)noc2C)CC1 returned ALOX12 inh 44.3%.
For CCn1c(-c2ccccc2Cl)nn(CC(=O)Nc2ccc(OC)cc2)c1=S the results were ALOX12 inh 466.9%, ASM inhibitor 5.5%, TSG101-PTAP inh -9.2%, Vif-APOBEC3F blk -2.9%, Vif-A3G inh -1.5% and pAkt inh -105.8%*.
Screening CCn1cc(/C=C/c2cc[n+](C)cc2)c2ccccc21 returned ALOX12 inh inconclusive, ASM inhibitor inconclusive, TSG101-PTAP inh inconclusive, Vif-APOBEC3F blk -521.3%, Vif-A3G inh 2.51µM* and pAkt inh inactive.
`COCCn1nnnc1C(c1ccc2ncccc2c1)N1CCc2ccccc21` (stereo not drawn) gave ALOX12 inh 0.4%, ASM inhibitor 1.4%, TSG101-PTAP inh -15.5%, Vif-APOBEC3F blk 0.3%, Vif-A3G inh 0.4% and pAkt inh inactive.
CCCCCCCCCc1conc1C(=O)/C=C/c1oc2c(c1C)CCC(C)C2 (stereo not drawn) was read as ALOX12 inh 39.8µM* and pAkt inh inactive.
